The text below walks through data of PubChem BioAssay (NCATS).

A number with no mark means an inactive call. Inconclusive results are not listed. The list shows a part of the results. The source made the active and inactive calls. Unless noted, the call rests on the fitted dose curve; in most records, active means well fitted curve in the direction sought with a large enough effect; inconclusive means small, poorly fitted or top-dose-only effect, or another doubt; inactive means no such curve, though single readings can be large; an effect the other way counts as inactive or inconclusive. Some results are limits rather than exact numbers.

Experiment [1] addresses Tumor susceptibility gene 101 protein (Homo sapiens) (UniProt Q99816). Kind of experiment: qHTS Assay for Iinhibitors of HIV-1 Budding by Blocking the Interaction of PTAP/TSG101: Hit Validation (AID 651600). Further: nearly all actives have a fitted effect of over 70% in size. Further: potency means the concentration at half of the fitted maximal effect. On activity change, negative = inhibition: on the % scale 0 is the no-effect control and ±100 the full control effect. The procedure, abridged: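 Fluorescence polarization binding assay: Tsg101 binding domain (10 uM final) pre-dispensed with compounds, then FITC-labeled PTAP-motif peptide (50 nM final) added; 20 min at r.t. in HEPES pH 7.5 buffer with NaCl, Tween 20, EDTA, TCEP.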

The target of experiment [2] is Rap guanine nucleotide exchange factor 3 (Homo sapiens) (UniProt O95398). Put plainly: Confirmatory qHTS for agonist of cAMP-regulated guanine nucleotide exchange factor 3 (EPAC1) (AID 1645881).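 Further: EPAC1 catalysed release of BODIPY-GDP from Rap1B seen as fluorescence loss; 100% = effect of cAMP agonist control; nearly all actives have a fitted effect of over 75% in size.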
The target in experiment [3] is Rap guanine nucleotide exchange factor 4 (Homo sapiens) (UniProt Q8WZA2). Put plainly: Confirmatory qHTS for agonist of cAMP-regulated guanine nucleotide exchange factor 4 (EPAC2) (AID 1645884).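 Further: nucleotide exchange releases bodipy-GDP from Rap1 and this lowers its fluorescence; on the % scale 0 is the no-effect control and ±100 the full control effect; nearly all actives have a fitted effect of over 65% in size.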
For experiment [4] the target is unchanged. Put plainly: Confirmatory qHTS for antagonist of cAMP-regulated guanine nucleotide exchange factor 4 (EPAC2) (AID 1645885). Further: on the % scale 0 is the no-effect control and ±100 the full control effect; nearly all actives have a fitted effect of over 25% in size.
The target in experiment [5] is Rap guanine nucleotide exchange factor 3 (Homo sapiens) (UniProt O95398). Kind of experiment: Counterscreen qHTS for antagonist of cAMP-regulated guanine nucleotide exchange factor 3 (EPAC1) (AID 1645888).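 Further: fluorescence loss as bound BODIPY-GDP is released from Rap1B; % of control where 0% means no effect.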 The gist of the method: (§1)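 Rap1B–BODIPY-GDP (250 nM) with 50 uM GDP; compounds pin-transferred to 9.74 nM–152 uM final (activator) or from 7.32 nM upwards (inhibitor). Fluorescence Ex/Em 480/540 nm read at 5 and 30 min, then after adding cAMP or buffer, at room temperature.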

Experiment [6] shares this target. Kind of experiment: Counterscreen qHTS for agonist of cAMP-regulated guanine nucleotide exchange factor 3 (EPAC1) (AID 1645889). Further: nearly all actives have a fitted effect of over 40% in size. Further: potency means the concentration at half of the fitted maximal effect. On activation: % of control where 0% means no effect. The gist of the method: as §1
Experiment [7] can be described thus: qHTS for Inhibitors of the vitamin D receptor (VDR): Hit Validation using a Texas Red Assay (AID 602201). Further: potency means the concentration at half of the fitted maximal effect. The procedure, abridged: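 Fluorescence polarization with 1.5 uM VDR-LBD, LG19078 and 7 nM Texas Red (final). After 2 hours at ambient temperature, read at Ex 595 nm/Em 615 nm.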
Experiment [8] deals with Tyrosyl-DNA phosphodiesterase 1 (Homo sapiens) (UniProt Q9NUW8). Put plainly: Confirmation Assay for Inhibitors of Tyrosyl-DNA Phosphodiesterase (TDP1) (AID 489007). Further: potency means the concentration at half of the fitted maximal effect; nearly all actives have a fitted effect of over 40% in size. The note with it: recombinant human TDP1 enzymatic activity, dose-response. The gist of the method:
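Recombinant E. coli-expressed Tdp1 (1 nM final) was preincubated with compounds 15 min at room temperature, then reacted 5 min with 15 nM 5'-biotin/3'-phosphotyrosine-FITC DNA substrate; cleavage read as loss of AlphaScreen signal (10 ug/ml beads, 10 min).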

Experiment [9] deals with Cytochrome P450 1A2 (Homo sapiens) (UniProt P05177). Put plainly: p450-cyp1a2 (AID 410; calls by dose curve; further: potency means the concentration at half of the fitted maximal effect). The gist of the method: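 Human CYP1A2 (20nM) demethylated Luciferin-ME at its Km (100uM) in 100mM KPO4. After 10 min compound preincubation, NADPH regeneration ran the reaction 60 min at room temperature. Luciferin was read by luminescence, normalized to 57 uM furafylline.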
In experiment [10] the target is Glucocorticoid receptor (Homo sapiens) (UniProt P04150). Kind of experiment: GR-GFP Redistribution (AID 450;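 active means compounds whose dose series gives a full or clear partial fitted curve of increased nuclear translocation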; further: potency means the concentration at half of the fitted maximal effect). The note with it: U2OS GR-GFP nuclear translocation, laser cytometry, 2 h.
The target is the same in experiment [11]. Put plainly: GR-EFC Redistribution (AID 451; calls by dose curve; further: potency means the concentration at half of the fitted maximal effect). To be noted: CHO-K1 GR-EFC translocation, beta-gal luminescence, 2 h. The procedure, abridged: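 CHO-K1 cells expressing nuclear EA and GR-ED fragments of b-gal; compounds titrated up to 46 uM final, 2 h at 37 C. GR nuclear translocation read as complemented b-gal luminescence after 1 h RT detection.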
In experiment [12] the target is 3',5'-cyclic-AMP phosphodiesterase 4B (Homo sapiens) (UniProt Q07343). Put plainly: qHTS Assay for Inhibitors of PDE-IV (AID 607; active means well fitted activation curve with a large enough effect in the main read-out, with a control signal flat, not every such curve was filed as active; further: % of control where 0% means no effect). The procedure, abridged:
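The readout is membrane depolarisation from a cAMP-sensing CNG channel, detected with a potential dye at ex 535/em 590. Cells were HEK293-derived (endogenous PDE-IV) at 1000 cells/well, titrated up to 22.9 uM final.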

Experiment [13] deals with Cytochrome P450 2C9 (Homo sapiens) (UniProt P11712). Kind of experiment: qHTS Assay for Inhibitors and Substrates of Cytochrome P450 2C9 (AID 883). Further: potency means the concentration at half of the fitted maximal effect; nearly all actives have a fitted effect of over 60% in size. The gist of the method: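 Human CYP2C9 (10nM) with Luciferin-H at 100uM (its KM) in 25mM KPO4; compound preincubated 10 min at 37C, then NADPH regeneration for 60 min at 37C. Luciferin read by luminescence after detection reagent; normalized to 57uM sulphaphenazole as full inhibition.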

Experiment [14] addresses Cytochrome P450 3A4 (Homo sapiens) (UniProt P08684). Kind of experiment: qHTS Assay for Activators of Cytochrome P450 3A4 (AID 885). Further: nearly all actives have a fitted effect of over 65% in size. The gist of the method: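 Steps: enzyme/substrate mix dispensed; compound added, 10 min RT; NADPH regeneration solution added, 60 min RT; luciferin detection buffer stops reaction; 20 min later luminescence measured.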
The target of experiment [15] is Cytochrome P450 2D6 (Homo sapiens) (UniProt P10635). Kind of experiment: qHTS Assay for Inhibitors and Substrates of Cytochrome P450 2D6 (AID 891). Further: potency means the concentration at half of the fitted maximal effect; nearly all actives have a fitted effect of over 60% in size. The procedure, abridged:
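Human CYP2D6 (5 nM) with 30 uM Luciferin-ME EGE (at Km) in 100 mM KPO4, compound preincubated 10 min, then NADPH regeneration system for 60 min at room temperature. Luciferin read by luminescence; normalized to 1.43 uM quinidine.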

Experiment [16] addresses Cytochrome P450 2C19 (Homo sapiens) (UniProt P33261). Put plainly: qHTS Assay for Inhibitors and Substrates of Cytochrome P450 2C19 (AID 899). Further: potency means the concentration at half of the fitted maximal effect; nearly all actives have a fitted effect of over 60% in size. The gist of the method: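 5 nM human CYP2C19 with 10uM Luciferin-H EGE (at KM) in 50mM KPO4, compound preincubated 10 min at 37C, then NADPH regeneration for 60 min at 37C. Luciferin read by luminescence after detection reagent; normalized to 57uM ketoconazole as full inhibition.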

The target of experiment [17] is ATPase family AAA domain-containing protein 5 (Homo sapiens) (UniProt Q96QE3). Kind of experiment: qHTS screen for small molecules that inhibit ELG1-dependent DNA repair in human embryonic kidney (HEK293T) cells expressing luciferase-tagged ELG1: Hit Confirmation using MMS Stimulated ELG1 (AID 624249).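 Further: cells co-treated with MMS at 10 µM final alongside compound; luminescence of ELG1-luciferase fusion read with Amplight reagent; series mostly up to about 46 µM; on the % scale 0 is the no-effect control and ±100 the full control effect; nearly all actives have a fitted effect of over 60% in size.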 The procedure, abridged: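 ELG1-luciferase HEK293T cells were plated at 2,000 cells/well, and about 5 h later test compounds were pin-transferred alongside MMS (final 10 µM). After 16 h, luciferase activity was read with Amplight reagent; hits suppress the signal.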

The nature of experiment [18]: qHTS screen for small molecules that inhibit ELG1-dependent DNA repair: Hit Confirmation with MMS Viability (AID 624251). The procedure, abridged:
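Viability read-out: CellTiter-Glo, 16 h after compound addition. Cell line ELG1-luc HEK293T; DNA-damaging co-treatment MMS, 10 µM final.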

Chain of Rap guanine nucleotide exchange factor 3 (Homo sapiens) (O95398 whole entry, looked up): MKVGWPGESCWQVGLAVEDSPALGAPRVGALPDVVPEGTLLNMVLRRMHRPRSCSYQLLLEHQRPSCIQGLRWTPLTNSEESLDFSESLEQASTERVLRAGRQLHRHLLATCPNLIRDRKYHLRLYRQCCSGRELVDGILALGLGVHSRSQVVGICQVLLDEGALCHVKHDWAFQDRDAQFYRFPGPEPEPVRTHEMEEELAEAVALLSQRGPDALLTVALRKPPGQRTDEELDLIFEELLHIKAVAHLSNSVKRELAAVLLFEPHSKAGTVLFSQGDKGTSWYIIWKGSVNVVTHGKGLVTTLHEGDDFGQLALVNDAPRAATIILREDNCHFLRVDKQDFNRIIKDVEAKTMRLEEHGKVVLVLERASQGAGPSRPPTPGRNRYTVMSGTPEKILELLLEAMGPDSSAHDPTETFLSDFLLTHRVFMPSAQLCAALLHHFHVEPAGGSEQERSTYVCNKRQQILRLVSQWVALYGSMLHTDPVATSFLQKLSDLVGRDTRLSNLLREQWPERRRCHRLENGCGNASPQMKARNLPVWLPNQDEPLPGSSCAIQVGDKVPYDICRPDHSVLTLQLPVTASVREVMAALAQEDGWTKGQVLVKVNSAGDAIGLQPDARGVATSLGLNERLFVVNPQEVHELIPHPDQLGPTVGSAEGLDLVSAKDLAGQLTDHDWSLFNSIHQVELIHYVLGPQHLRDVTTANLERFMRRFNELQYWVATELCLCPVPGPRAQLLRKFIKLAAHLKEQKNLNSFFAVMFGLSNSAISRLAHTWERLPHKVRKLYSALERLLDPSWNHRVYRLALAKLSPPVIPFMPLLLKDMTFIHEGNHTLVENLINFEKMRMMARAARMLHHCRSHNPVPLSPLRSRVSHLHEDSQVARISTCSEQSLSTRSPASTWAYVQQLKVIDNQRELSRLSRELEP
Chain of Rap guanine nucleotide exchange factor 4 (Homo sapiens) (Q8WZA2 whole entry, looked up): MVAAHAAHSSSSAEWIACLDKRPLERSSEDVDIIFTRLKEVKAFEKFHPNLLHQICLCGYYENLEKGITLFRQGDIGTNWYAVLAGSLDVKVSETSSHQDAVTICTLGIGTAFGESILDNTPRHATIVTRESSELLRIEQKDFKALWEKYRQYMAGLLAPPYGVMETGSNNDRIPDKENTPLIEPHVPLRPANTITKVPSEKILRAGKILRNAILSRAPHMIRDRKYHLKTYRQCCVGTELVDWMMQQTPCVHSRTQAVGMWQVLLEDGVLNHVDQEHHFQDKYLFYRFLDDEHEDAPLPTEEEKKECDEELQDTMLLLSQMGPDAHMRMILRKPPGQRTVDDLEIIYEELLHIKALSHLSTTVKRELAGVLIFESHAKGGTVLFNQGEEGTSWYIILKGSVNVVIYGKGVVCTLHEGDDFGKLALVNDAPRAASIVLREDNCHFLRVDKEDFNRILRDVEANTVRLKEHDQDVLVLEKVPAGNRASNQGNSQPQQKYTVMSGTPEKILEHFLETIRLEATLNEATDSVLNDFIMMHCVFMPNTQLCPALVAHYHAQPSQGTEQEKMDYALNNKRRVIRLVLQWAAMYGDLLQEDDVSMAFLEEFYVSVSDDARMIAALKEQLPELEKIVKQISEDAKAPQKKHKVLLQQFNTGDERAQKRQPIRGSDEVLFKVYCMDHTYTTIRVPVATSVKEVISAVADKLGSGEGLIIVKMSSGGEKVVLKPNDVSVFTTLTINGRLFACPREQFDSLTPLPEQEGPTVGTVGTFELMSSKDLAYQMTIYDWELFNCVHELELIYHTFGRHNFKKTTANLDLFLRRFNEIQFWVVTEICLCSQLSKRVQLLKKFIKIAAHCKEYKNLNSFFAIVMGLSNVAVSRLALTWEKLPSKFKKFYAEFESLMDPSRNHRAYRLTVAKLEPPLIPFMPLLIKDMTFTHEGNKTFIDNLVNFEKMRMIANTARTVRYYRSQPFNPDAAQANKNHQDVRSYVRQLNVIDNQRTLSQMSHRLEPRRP
Chain of Tumor susceptibility gene 101 protein (Homo sapiens) (Q99816 whole entry, looked up, the tested form may be a part): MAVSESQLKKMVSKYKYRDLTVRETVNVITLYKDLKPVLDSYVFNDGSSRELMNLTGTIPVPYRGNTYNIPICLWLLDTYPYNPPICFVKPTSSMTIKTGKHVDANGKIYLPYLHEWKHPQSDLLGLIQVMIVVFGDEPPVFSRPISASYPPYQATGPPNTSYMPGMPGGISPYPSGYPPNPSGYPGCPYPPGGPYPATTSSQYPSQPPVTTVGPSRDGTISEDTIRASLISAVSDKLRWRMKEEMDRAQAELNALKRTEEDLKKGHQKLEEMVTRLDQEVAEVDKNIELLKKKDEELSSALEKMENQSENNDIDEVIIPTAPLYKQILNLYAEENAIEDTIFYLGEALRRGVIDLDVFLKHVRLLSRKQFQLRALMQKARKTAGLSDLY
Chain of Glucocorticoid receptor (Homo sapiens) (P04150 whole entry, looked up, the tested form may be a part): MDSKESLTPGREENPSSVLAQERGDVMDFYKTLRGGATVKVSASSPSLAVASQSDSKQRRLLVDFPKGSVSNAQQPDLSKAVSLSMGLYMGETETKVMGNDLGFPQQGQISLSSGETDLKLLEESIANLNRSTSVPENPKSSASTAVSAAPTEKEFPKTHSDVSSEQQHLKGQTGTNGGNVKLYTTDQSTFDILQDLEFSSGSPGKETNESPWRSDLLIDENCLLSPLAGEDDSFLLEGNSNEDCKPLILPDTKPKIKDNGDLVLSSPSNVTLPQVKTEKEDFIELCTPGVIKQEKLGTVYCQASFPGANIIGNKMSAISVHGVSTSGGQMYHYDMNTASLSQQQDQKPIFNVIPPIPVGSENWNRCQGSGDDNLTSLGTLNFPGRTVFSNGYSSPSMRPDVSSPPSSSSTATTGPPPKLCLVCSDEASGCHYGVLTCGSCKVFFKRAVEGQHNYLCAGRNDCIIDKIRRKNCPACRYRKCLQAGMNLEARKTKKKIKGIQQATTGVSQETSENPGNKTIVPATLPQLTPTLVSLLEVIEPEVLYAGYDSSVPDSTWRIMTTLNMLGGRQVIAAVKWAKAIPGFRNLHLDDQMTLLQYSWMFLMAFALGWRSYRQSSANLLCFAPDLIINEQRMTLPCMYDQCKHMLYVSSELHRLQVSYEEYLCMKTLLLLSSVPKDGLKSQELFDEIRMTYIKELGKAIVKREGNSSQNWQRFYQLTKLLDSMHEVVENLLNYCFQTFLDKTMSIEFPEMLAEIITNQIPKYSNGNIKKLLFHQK
Chain of 3',5'-cyclic-AMP phosphodiesterase 4B (Homo sapiens) (Q07343 whole entry, looked up): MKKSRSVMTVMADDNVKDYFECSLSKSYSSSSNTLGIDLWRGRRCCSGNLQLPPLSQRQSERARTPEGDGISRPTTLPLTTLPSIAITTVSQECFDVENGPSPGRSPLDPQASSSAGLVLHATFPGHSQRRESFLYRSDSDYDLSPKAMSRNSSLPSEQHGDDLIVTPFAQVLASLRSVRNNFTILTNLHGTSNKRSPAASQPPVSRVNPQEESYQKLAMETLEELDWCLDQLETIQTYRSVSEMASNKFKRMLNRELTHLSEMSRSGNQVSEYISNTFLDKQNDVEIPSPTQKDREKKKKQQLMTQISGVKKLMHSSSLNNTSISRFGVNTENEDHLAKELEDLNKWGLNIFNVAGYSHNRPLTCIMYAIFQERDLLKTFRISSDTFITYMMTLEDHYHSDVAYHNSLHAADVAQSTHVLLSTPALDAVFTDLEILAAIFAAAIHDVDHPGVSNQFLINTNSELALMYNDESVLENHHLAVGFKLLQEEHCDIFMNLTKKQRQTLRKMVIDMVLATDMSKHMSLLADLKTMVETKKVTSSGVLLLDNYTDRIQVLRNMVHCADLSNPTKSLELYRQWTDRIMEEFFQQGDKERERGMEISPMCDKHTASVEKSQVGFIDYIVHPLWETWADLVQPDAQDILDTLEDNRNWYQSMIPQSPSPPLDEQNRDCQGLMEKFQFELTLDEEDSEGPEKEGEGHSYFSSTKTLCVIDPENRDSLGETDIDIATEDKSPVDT
Chain of Cytochrome P450 2D6 (Homo sapiens) (P10635 whole entry, looked up): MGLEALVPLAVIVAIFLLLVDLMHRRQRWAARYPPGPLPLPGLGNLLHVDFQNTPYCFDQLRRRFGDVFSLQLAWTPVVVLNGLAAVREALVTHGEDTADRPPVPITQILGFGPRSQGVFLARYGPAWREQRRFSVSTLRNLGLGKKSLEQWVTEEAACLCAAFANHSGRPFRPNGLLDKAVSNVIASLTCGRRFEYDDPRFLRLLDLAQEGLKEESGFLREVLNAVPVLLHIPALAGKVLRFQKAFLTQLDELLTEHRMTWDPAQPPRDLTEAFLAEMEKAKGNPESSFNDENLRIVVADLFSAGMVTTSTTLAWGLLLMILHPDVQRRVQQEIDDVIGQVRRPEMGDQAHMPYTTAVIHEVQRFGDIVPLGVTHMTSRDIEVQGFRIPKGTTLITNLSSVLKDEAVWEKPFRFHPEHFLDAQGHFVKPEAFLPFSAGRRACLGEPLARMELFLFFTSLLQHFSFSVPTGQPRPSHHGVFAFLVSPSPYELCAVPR
Chain of Cytochrome P450 2C9 (Homo sapiens) (P11712 whole entry, looked up): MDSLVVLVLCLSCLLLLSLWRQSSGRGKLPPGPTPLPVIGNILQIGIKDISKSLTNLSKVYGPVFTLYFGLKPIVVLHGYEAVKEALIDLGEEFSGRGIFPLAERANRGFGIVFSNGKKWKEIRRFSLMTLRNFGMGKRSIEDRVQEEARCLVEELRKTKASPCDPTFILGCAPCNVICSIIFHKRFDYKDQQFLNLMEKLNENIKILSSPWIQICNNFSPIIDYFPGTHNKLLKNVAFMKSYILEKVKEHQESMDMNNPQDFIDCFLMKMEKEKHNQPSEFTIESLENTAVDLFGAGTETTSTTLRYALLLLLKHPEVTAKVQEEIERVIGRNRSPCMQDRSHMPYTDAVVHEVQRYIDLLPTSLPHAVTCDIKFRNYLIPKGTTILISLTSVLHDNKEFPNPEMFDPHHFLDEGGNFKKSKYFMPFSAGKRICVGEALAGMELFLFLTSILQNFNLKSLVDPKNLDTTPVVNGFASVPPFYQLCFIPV

`O=C(CCl)N1c2ccccc2Oc2ccc3ccccc3c21`: the Potency result in experiment [1], in experiment [2], in experiment [3], in experiment [4] and in experiment [5] was “inactive” in each case. Also, the Potency in [6] was 35.5 µM (active).

In the case of `CC1=NN(c2cccc(C(=O)O)c2)C(=O)/C1=C\C=C/c1ccccc1`, the Potency in [7] was 5.62 µM (active). Further, the Potency entry in experiment [2], in experiment [3], in [4] and in experiment [5] was “inactive” in each case.

In the case of `COc1ccc(OC)c2c1C(=O)c1ccccc1C2=O`, the Potency in experiment [1] is 14.6 µM (active). Moreover, the Potency result in experiment [2], in experiment [3], in experiment [4] and in [5] was “inactive” each time.

`COc1ccc(C(CC(=O)N2CCCC2)c2c(OC)cc(OC)c3c(-c4ccccc4)cc(=O)oc23)cc1` (stereo unspecified): the Potency in experiment [8] is 2.24 µM (active). The Potency result in [2], in experiment [3], in experiment [4] and in experiment [5] was “inactive” in each case.

Consider `O=C1C=C(NCCc2cc(Br)c(O)c(Br)c2)C(=O)c2ncccc21`, for which the Potency in [9] is 3.16 µM (active); in [10], greater than 46 µM; in [11], greater than 9.22 µM; in experiment [13] it was 1.58 µM (active); in experiment [15], 1.58 µM (active); in experiment [16], 501 nM (active). The Potency result in experiment [12], in experiment [2] and in experiment [4] was “inactive” throughout. The activity change, positive = activation in [14] was -62.8% [at 11.4 µM]. Also, the activation in experiment [3] is 5.19% [at 17.1 µM, percent relative to cAMP agonist control]; in experiment [6], 14.9% [at 30.8 µM]. Moreover, the activity change, negative = inhibition in experiment [5] was -20.2% [at 30.8 µM].

As to `Cc1cccc(N2C(=O)C(O)=C(C(=O)c3cccs3)C2c2cccc(Oc3ccccc3)c2)n1` (stereo unspecified), the Potency entry in [2], in experiment [3], in experiment [4] and in experiment [6] was “inactive” throughout.

With `O=C1C(Cl)=C(NS(=O)(=O)c2ccc([N+](=O)[O-])cc2)C(=O)c2ccccc21`, the Potency result in [7], in experiment [2] and in experiment [4] was “inactive” in each case. Moreover, the activation in experiment [3] was 8.93% [at 17.1 µM, percent relative to cAMP agonist control]. In addition, in experiment [5], the activity change, negative = inhibition was 11.7% [at 30.8 µM].

As to `COc1cc(N)c(Cl)cc1C(=O)OCC(=O)c1ccc2c(c1)NC(=O)CO2`, the Potency entry in experiment [17], in [2], in experiment [3], in experiment [4], in [5] and in [6] was “inactive” in each case. In addition, the compound was classed as inactive in experiment [18].

As to `O=C(NNc1cc(Br)c(O)c(Br)c1)c1ccccc1`, the Potency in [7] was 25.1 µM (active). For the same compound, the Potency result in [2] and in experiment [4] was “inactive” each time. The activation in [3] is -6.77% [at 17.1 µM, percent relative to cAMP agonist control]; in experiment [6], 11.6% [at 30.8 µM]. For the same compound, in experiment [5], the activity change, negative = inhibition is -6.86% [at 30.8 µM].
